Compound activity: PubChem BioAssay, National Center for Advancing Translational Sciences (NCATS)
Only some compounds are listed: those with a hit (about 18% of all), similar ones and a draw of the others.
IL-1B inflam inh: blocks inflammasome-driven IL-1 beta release; THP-1 LPS/ATP IL-1B secretion, AlphaLISA, 16 h; hits give low values; activity change, % at 57.5 µM; 360,000 compounds, 4.7% hits; in the data active = activity change below about -50%; inconclusive = mostly about -30% to -49%
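Secreted IL-1B measured by AlphaLISA bead assay after 16 h compound exposure of THP-1 cells; compounds (final up to 57.5 uM) added 1 h before LPS (250 ng/mL) and ATP (1.25 mM) stimulation; lower signal means less secretion.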
DT40 TDP1 CPT: DT40-hTDP1 cell growth loss with CPT; AID 686979; chicken DT40 Tdp1-/-;hTDP1 cells + 20 nM CPT, ATP luminescence, 48 h; 420,000 compounds, 12% hits; Potency, µM (highest dose often 46.2 µM), inactives show top-dose activity change, negative = growth inhibition, most hits filed as inhibitors; also: potency is read from the fitted curve at half-maximal effect; nearly all actives have a fitted effect of over 55% in size
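Chicken DT40 Tdp1-/- cells stably complemented with human TDP1 were seeded at 400 cells/well in medium containing 20 nM camptothecin, exposed to pin-transferred compounds, and grown at 37 °C for at least 48 hr. Viability was read as ATP luminescence.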
RORg inh: ROR gamma (mouse) transcription inhibition. P51450. Drosophila S2 Gal4-RORgamma UAS-luciferase reporter, 20 h. Potency, µM (top dose mostly 53.6 µM), for inactives: top-dose activity change, negative = inhibition, hits mostly inhibitors. 310,000 compounds, 5.4% hits; also: potency is read from the fitted curve at half-maximal effect; nearly all actives have a fitted effect of over 60% in size
Target sequence (P51450 whole entry, looked up, the tested form may be a part): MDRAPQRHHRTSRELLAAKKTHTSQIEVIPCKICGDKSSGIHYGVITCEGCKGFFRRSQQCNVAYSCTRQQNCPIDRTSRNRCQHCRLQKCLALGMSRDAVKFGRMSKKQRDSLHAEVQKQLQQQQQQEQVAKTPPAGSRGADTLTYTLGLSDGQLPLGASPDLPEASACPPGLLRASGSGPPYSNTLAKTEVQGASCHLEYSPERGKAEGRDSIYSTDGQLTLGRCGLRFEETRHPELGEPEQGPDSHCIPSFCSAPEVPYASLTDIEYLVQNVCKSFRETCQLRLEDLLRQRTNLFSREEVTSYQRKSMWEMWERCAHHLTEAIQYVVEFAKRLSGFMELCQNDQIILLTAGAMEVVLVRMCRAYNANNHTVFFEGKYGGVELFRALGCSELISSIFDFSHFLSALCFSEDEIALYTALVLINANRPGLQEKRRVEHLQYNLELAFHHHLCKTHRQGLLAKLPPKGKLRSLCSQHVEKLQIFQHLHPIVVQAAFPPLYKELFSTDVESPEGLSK
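Schneider cells (Drosophila), stable Gal4 DBD–ROR gamma + UAS-luc; 1 hr cmpd preincubation; Cu2+ induction 700 uM final; 20 hr ambient; luminescence.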
VP16 counter: Gal4-VP16 reporter inhibition counter-screen; Drosophila S2 Gal4-VP16 UAS-luciferase, luminescence, 20 h; Potency, µM (series often up to 53.6 µM), for the others: at the highest dose activity, negative = inhibition, actives largely listed as inhibitors; 310,000 compounds, 3.5% hits; AID 2546;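 also: Gal4-VP16 expression switched on by copper sulfate through the metallothionein promoter; potency is read from the fitted curve at half-maximal effect; nearly all actives have a fitted effect of over 50% in size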
LDHA inh: inhibitors of human lactate dehydrogenase A; purified LDHA, NADH/diaphorase-resazurin fluorescence; hits give low values; activity change, % (values are at about 110 or 230 µM); 480,000 compounds, 0.15% hits; AID 1347041; in the data active = activity change below about -30%; inconclusive = mostly about -25% to -30%;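 also: plate controls were DMSO wells for no effect and wells without enzyme for full effect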
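LDH5 2 nM; NADH 0.06 mM, pyruvate 0.2 mM; 200 mM Tris pH 7.4, EDTA, Tween-20; 5 min RT. Detection: diaphorase 0.133 mg/mL + resazurin 37 µM, fluorescence ex540/em590 at 0 and 20 min; normalized to enzyme-free and DMSO wells.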
TDP1 cell noCPT: qHTS for Inhibitors of human tyrosyl-DNA phosphodiesterase 1 (TDP1): qHTS in cells in absence of CPT; DT40 Tdp1-/- hTDP1 cells, no CPT, ATP luminescence, 48 h; Potency, µM (highest dose often 46.2 µM), for the others: at the highest dose activity change, negative = growth inhibition, actives largely listed as inhibitors; 420,000 compounds, 15% hits; AID 686978, 2013; also: potency is read from the fitted curve at half-maximal effect; nearly all actives have a fitted effect of over 55% in size
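No-CPT arm: Tdp1-/-;hTDP1 DT40 cells (400/well) plus compounds, incubated ≥48 hr at 37 °C. Readout CellTiter-Glo luminescence.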
* = called active by the depositor. Unless noted, calls follow the shape of the dose curve; as a rule, active = well fitted curve in the direction sought with a large enough effect; inconclusive = small, poorly fitted or top-dose-only effect, or another doubt; inactive = no such curve, though single readings can be large; an effect the other way counts as inactive or inconclusive. Unless noted, % is scaled to controls: 0 for no effect and ±100 for the full control effect.

For CCN(C(=O)COC(=O)CCOc1cc(C)ccc1C)c1c(N)n(Cc2ccccc2)c(=O)[nH]c1=O the results were IL-1B inflam inh 5, DT40 TDP1 CPT 18µM*, LDHA inh -5 and TDP1 cell noCPT inconclusive.
`CCCCN(C)Cc1ccc(OCc2ccccc2)cc1` gave LDHA inh 5.
For C=CC[C@H](CC(=O)NCCO)C(=O)N[C@H](COC(=O)[C@@H](CC=C)Cc1ccc(F)cc1)Cc1ccccc1 the results were IL-1B inflam inh -1, DT40 TDP1 CPT inconclusive, LDHA inh -2 and TDP1 cell noCPT inconclusive.
`COc1cc2nc(-c3ccc(C)cc3)oc(=O)c2cc1OC` gave LDHA inh -30*.
`Cc1ccc2c(c1)C1(SC(C)C(=O)N1c1ccc(Cl)cc1)C(=O)N2` (stereo not drawn) gave IL-1B inflam inh 37, DT40 TDP1 CPT 6.5µM*, LDHA inh -1 and TDP1 cell noCPT 4.1µM*.
Screening Cc1ccc(S(=O)(=O)N2CCCCC2c2cccnc2)c(C)c1C (stereo not drawn) returned IL-1B inflam inh 0, DT40 TDP1 CPT inconclusive, RORg inh 36%, VP16 counter -23%, LDHA inh 0 and TDP1 cell noCPT 23µM*.
`CC(=O)Nc1ccc2c(c1)nc(CCNC(=O)c1ccc(C)c(F)c1)n2C` gave LDHA inh 17.
For C[N+](C)(C)CCCC#CC#CCCC[N+](C)(C)C the results were LDHA inh -13.
For COc1ccc(CCNC(=O)c2nn(Cc3ccccc3)c(=O)c3ccccc23)cc1 the results were LDHA inh 12.
Screening O=C(CN1CCCc2ccccc21)N/N=C/c1ccccc1O returned IL-1B inflam inh 40, DT40 TDP1 CPT -99%, RORg inh 0.25µM*, VP16 counter 0.32µM*, LDHA inh -8 and TDP1 cell noCPT 4.1µM*.
For O=C(NC1CCCCC1)c1nc(C2CCNCC2)oc1-c1ccccc1 the results were IL-1B inflam inh -66*, DT40 TDP1 CPT inconclusive, LDHA inh -5 and TDP1 cell noCPT inconclusive.
For Cc1ccc(CNC(=O)c2ccc3c(c2)c(C)c(C)n3Cc2ccccc2)o1 the results were DT40 TDP1 CPT inconclusive, LDHA inh 5 and TDP1 cell noCPT inconclusive.
Screening Cn1c(=O)c(CCc2ccccc2)nc2cnc(N3CCOCC3)nc21 returned DT40 TDP1 CPT -8%, RORg inh inconclusive, VP16 counter 6% and TDP1 cell noCPT 9%.
O=C(Cc1ccc(S(=O)(=O)N2CCOCC2)s1)N1CCN(c2cccc(C(F)(F)F)c2)CC1 was read as IL-1B inflam inh 8, DT40 TDP1 CPT 7.3µM*, RORg inh 45%, VP16 counter inconclusive, LDHA inh 1 and TDP1 cell noCPT 3.7µM*.
O=C1c2cccc3c(Cl)ccc(c23)C(=O)N1O was read as IL-1B inflam inh 2, DT40 TDP1 CPT inconclusive, RORg inh -2%, VP16 counter -18%, LDHA inh -3 and TDP1 cell noCPT 5.8µM*.
For CN(Cc1ccccc1)C(=O)Cn1ncc2c3ccccc3n(Cc3cccc(Cl)c3)c2c1=O the results were DT40 TDP1 CPT inconclusive, LDHA inh -10 and TDP1 cell noCPT inconclusive.
C[C@@H](C1[C@@H](O)CC2C3C=CC4C[C@@H](O)CC[C@]4(C)[C@H]3CC[C@@]21C)[C@@H]1CCCCN1 (stereo partly drawn) was read as DT40 TDP1 CPT 1.6µM*, RORg inh 8%, VP16 counter 2% and TDP1 cell noCPT 1.2µM*.
Oc1c(C(c2ccccc2)N2CCOCC2)ccc2ccccc12 (stereo not drawn) was read as IL-1B inflam inh -99*, DT40 TDP1 CPT 8.2µM*, LDHA inh 9 and TDP1 cell noCPT 9.2µM*.
For Cc1cc(NC(=O)CN2CCN(C(=O)c3cc(Cl)ccc3F)CC2)no1 the results were LDHA inh -14.
Screening Cc1cc(C)c2nc(-c3cccnc3)cc(C(=O)O)c2c1 returned LDHA inh -3.
Screening O=C(CN1CCCC1)NCCCc1ccccc1 returned LDHA inh 1.
CCOc1ccc(Sc2cc(C(=O)NCc3ccccc3Cl)c3ccccc3n2)cc1 was read as DT40 TDP1 CPT inconclusive, LDHA inh -2 and TDP1 cell noCPT 13µM*.
For Cc1nc2ccccc2n1C1CCN(CC(=O)Nc2ccccc2Br)CC1 the results were IL-1B inflam inh -51*, DT40 TDP1 CPT inconclusive, RORg inh -13%, VP16 counter inconclusive, LDHA inh -6 and TDP1 cell noCPT 13µM*.
Screening Fc1ccc(CNC(=S)Nc2ccc(Cl)cc2)cc1 returned IL-1B inflam inh -16, DT40 TDP1 CPT inconclusive, RORg inh 7.1µM*, VP16 counter 16µM*, LDHA inh 1 and TDP1 cell noCPT inconclusive.
`Cc1nc(C#N)c(N2CCN(C(=O)CN(C)C3CCCCCC3)CC2)o1` gave LDHA inh 9.
`Cc1ccc(S(=O)(=O)CC(c2ccccc2)N2CCCCC2)cc1` (stereo not drawn) gave IL-1B inflam inh inconclusive, DT40 TDP1 CPT inconclusive, RORg inh -3%, VP16 counter -10%, LDHA inh -13 and TDP1 cell noCPT inconclusive.
`CC1CCCCC1NC(=O)/C(C#N)=C/c1ccc2c(c1)OCCO2` (stereo not drawn) gave IL-1B inflam inh -102*, DT40 TDP1 CPT inconclusive, RORg inh 37%, VP16 counter -20%, LDHA inh 1 and TDP1 cell noCPT inconclusive.
COc1ccc(/C=N/NC(=O)c2ccc(OC)c(OC)c2)cc1COc1c(F)c(F)c(F)c(F)c1F was read as IL-1B inflam inh 32, DT40 TDP1 CPT 16µM*, RORg inh 0%, VP16 counter inconclusive, LDHA inh -1 and TDP1 cell noCPT inconclusive.
Screening CC(Oc1ccc(Br)cc1)C(=O)N1CCN(c2nccs2)CC1 (stereo not drawn) returned LDHA inh 3.
Screening COc1cc(CN(C)CCc2ccccc2)ccc1OCc1ccccc1 returned IL-1B inflam inh inconclusive, DT40 TDP1 CPT inconclusive, RORg inh -1%, VP16 counter -6%, LDHA inh 5 and TDP1 cell noCPT 26µM*.
For Cc1ccc(Cn2ncc3c2NC(=O)CC32C(=O)N(C)c3c(Cl)cccc32)cc1 (stereo not drawn) the results were LDHA inh 5.
